# According to PubChem BioAssay (EPA / NIEHS):
# “And” between values parts separate entries of the source, which are not always exact repeats. Equal entries are not always repeated. The source holds several records for some structures; these can differ, active in one and inactive in another. The source made the active and inactive calls. How the source made its calls: active means hit-call score of the fitted dose curve at least 0.9, where 1 is the maximum; inactive means score below 0.9.
# Tests used:
# [1] = ATG_Ets_CIS: Attagene CIS-FACTORIAL HepG2 Assay for human Erythroblast Transformation Specific (ETS) (AID 2282941); conditions: HepG2 ETS cis-reporter transcription, actives raise or lower the signal
# In short: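 Cis-regulated reporter mRNA induction in HepG2 (transient transfection), 24 h exposure, RT-PCR plus capillary electrophoresis detection; DMSO serves as negative control and baseline.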
# [2] = target: Hepatocyte nuclear factor 3-beta (Homo sapiens) (UniProt Q9Y261); test: ATG_FoxA2_CIS: Attagene CIS-FACTORIAL HepG2 Assay for human Forkhead box A2 (FOXA2) (AID 2282942); conditions: HepG2 cis-reporter transcription factor activity, 24 h; actives raise or lower the signal
# In short: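 Transient MRTU transfection of HepG2 liver cells; 24 h treatment; total RNA → oligo(dT) RT → PCR → FAM primer extension → HpaI cut → CE. Bidirectional fit vs DMSO.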
# [3] = ATG_FoxO_CIS: Attagene CIS-FACTORIAL HepG2 Assay for human Forkhead box O (FoxO) (AID 2282943); conditions: HepG2 Attagene cis-reporter, FoxO element, mRNA; actives raise or lower the signal
# In short: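 HepG2 cells transiently transfected with cis-promoter-driven multiple reporter transcription units; 24 h after chemical dosing, reporter mRNA quantified by RT-PCR, fluorescent primer extension, HpaI digestion and capillary electrophoresis. Bidirectional fitting versus DMSO baseline.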
# [4] = ATG_GATA_CIS: Attagene CIS-FACTORIAL HepG2 Assay for human GATA Binding Protein (AID 2282944); conditions: HepG2 GATA cis-element reporter, Attagene multiplex mRNA; actives raise or lower the signal
# In short: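 Endogenous transcription factor activity was captured through cis-promoter-driven reporters in transfected HepG2 cells. After 24 h exposure, reporter transcripts were quantified by RT-PCR with fluorescent capillary electrophoresis, and responses fitted both directions against DMSO.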
# [5] = ATG_GLI_CIS: Attagene CIS-FACTORIAL HepG2 Assay for human Zinc Finger Protein GLI1 (AID 2282945); conditions: HepG2, Attagene cis-factorial reporter mRNA, GLI element; actives raise or lower the signal
# In short: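 HepG2 cells transiently transfected with cis-promoter multiplexed reporter units report endogenous transcription factor activity. After 24 h chemical exposure, reporter mRNA was quantified by RT-PCR, 6-FAM labelling, HpaI digestion and capillary electrophoresis, with bidirectional fitting against DMSO.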
# [6] = target: Bile acid receptor (Homo sapiens) (UniProt Q96RI1); test: ATG_IR1_CIS: Attagene CIS-FACTORIAL HepG2 Assay for human Nuclear Receptor Subfamily 1 Group H Member 4 (NR1H4), IR1 submotif (AID 2282946); conditions: IR1 reporter transcription, actives raise or lower the signal
# In short: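 Readout: reporter transcript levels by RT-PCR with fluorescent capillary electrophoresis, from HepG2 cells transiently transfected with multiplexed cis-regulated reporters and dosed 24 h. Gain- or loss-of-signal fitted versus DMSO negative control.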
# [7] = ATG_GRE_CIS: Attagene CIS-FACTORIAL HepG2 Assay for human Glucocorticoid Response Elements (GRE) (AID 2282947); conditions: HepG2 GRE cis-reporter, Attagene multiplex mRNA; actives raise or lower the signal
# In short: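 Cells (HepG2) bearing transfected cis-promoter reporter transcription units were treated with chemical for 24 hours. Reporter mRNA was measured via RT-PCR with capillary electrophoresis, and activity was fitted in both directions relative to DMSO.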
# [8] = ATG_ISRE_CIS: Attagene CIS-FACTORIAL HepG2 Assay for human Interferon Regulatory Factor 1 (IRF1) binding to an Interferon-Stimulated Response Element (ISRE) (AID 2282948); conditions: HepG2 ISRE cis-reporter (Attagene), mRNA transcription readout; actives raise or lower the signal
# In short: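 Multiplexed mRNA reporter readout in human liver HepG2 cells: cis-element-driven reporters transfected, compound added for 24 h, transcripts amplified, fluorescently labelled and sized by capillary electrophoresis; curve fitting bidirectional against DMSO.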
# [9] = ATG_M_32_CIS: Attagene CIS-FACTORIAL HepG2 Assay for M32 Transcription Factor (Internal Marker) (AID 2282949); conditions: HepG2 Attagene cis-factorial M32 reporter, mRNA; actives raise or lower the signal;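 further: background control marker of the multiplexed CIS panel rather than a real target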
# In short: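 HepG2 human liver cells transiently transfected with cis-promoter-driven multiple reporter transcription units, dosed 24 h. Reporter mRNA quantified by RT-PCR, FAM-labelled primer extension, HpaI digest and capillary electrophoresis; bidirectional fit versus DMSO baseline.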
# [10] = ATG_M_06_CIS: Attagene CIS-FACTORIAL HepG2 Assay for M06 Transcription Factor (Internal Marker) (AID 2282950); conditions: HepG2 Attagene CIS-FACTORIAL M06 internal marker reporter; actives raise or lower the signal
# In short: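 Steps: transfect HepG2 with multiplexed cis-element reporter constructs; dose chemical 24 h; extract RNA with DNase treatment; reverse-transcribe, PCR-amplify, 6-FAM label, HpaI digest; separate fragments by capillary electrophoresis. Activity fitted both directions versus DMSO.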
# [11] = target: Hypoxia-inducible factor 1-alpha (Homo sapiens) (UniProt Q16665); test: ATG_HIF1a_CIS: Attagene CIS-FACTORIAL HepG2 Assay for human Hypoxia Inducible Factor 1 (HIF1A) (AID 2282951); conditions: HepG2 Attagene cis-factorial HIF1a reporter transcription; actives raise or lower the signal
# In short: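 Transient MRTU transfection of human HepG2 liver cells, 24 h compound treatment, then total RNA isolation, oligo(dT) reverse transcription, PCR amplification, fluorescent labelling and capillary electrophoresis of reporter fragments. Gain or loss relative to DMSO.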
# [12] = target: Hepatocyte nuclear factor 6 (Homo sapiens) (UniProt Q9UBC0); test: ATG_HNF6_CIS: Attagene CIS-FACTORIAL HepG2 Assay for human Hepatocyte Nuclear Factor 6 (HNF6) (AID 2282952); conditions: HepG2 Attagene cis-factorial HNF6 reporter transcription; actives raise or lower the signal
# In short: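 Activity values derive from bidirectional fitting against DMSO of reporter mRNA levels, measured by capillary electrophoresis of labelled RT-PCR products from HepG2 cells exposed 24 h.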
# [13] = target: Heat shock factor protein 1 (Homo sapiens) (UniProt Q00613); test: ATG_HSE_CIS: Attagene CIS-FACTORIAL HepG2 Assay for human Heat Shock Transcription Factor 1 (HSE) (AID 2282953); conditions: HepG2 HSE cis-reporter, Attagene RNA transcription; actives raise or lower the signal
# In short: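 Cells were transfected with cis-element-driven reporter constructs, dosed for 24 h, then total RNA was reverse-transcribed and reporter cDNA amplified, FAM-labelled and digested with HpaI. Fragments were resolved by capillary electrophoresis; gain or loss was fitted against DMSO.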
# [14] = ATG_MRE_CIS: Attagene CIS-FACTORIAL HepG2 Assay for human Metal Responsive Element (MRE) (AID 2282954); conditions: HepG2 MRE cis-reporter transcription, Attagene multiplex; actives raise or lower the signal
# In short: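 Cells were transfected with cis-promoter reporter transcription units, then dosed for 24 h. RNA was reverse-transcribed, amplified, fluorescently labelled and resolved by capillary electrophoresis, and activity was fitted in both directions relative to DMSO.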
# [15] = ATG_PBREM_CIS: Attagene CIS-FACTORIAL HepG2 Assay for human Phenobarbital-responsive Enhancer Module (PBREM) (AID 2282955); conditions: HepG2 PBREM cis-reporter, Attagene multiplexed transcription; actives raise or lower the signal
# In short: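 Endogenous transcription factors in human liver HepG2 cells drive a PBREM cis-element reporter, whose transcript level after 24 h treatment is quantified by RT-PCR with capillary electrophoresis; activity fitted in both directions against DMSO.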
# [16] = target: Paired box protein Pax-6 (Homo sapiens) (UniProt P26367); test: ATG_Pax6_CIS: Attagene CIS-FACTORIAL HepG2 Assay for human Paired Box 6 (PAX6) (AID 2282956); conditions: HepG2 CIS-FACTORIAL PAX6 reporter transcription, RNA readout; actives raise or lower the signal
# In short: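 Fluorescent RT-PCR products separated by capillary electrophoresis report PAX6-linked promoter mRNA in HepG2 cells 24 h post-dose. Curves fitted bidirectionally, DMSO as negative control.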
# [17] = ATG_PXRE_CIS: Attagene CIS-FACTORIAL HepG2 Assay for human Pregnane X Receptor Element (PXRE) (AID 2282957); conditions: HepG2 Attagene CIS-FACTORIAL PXRE reporter, mRNA; actives raise or lower the signal
# In short: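 Fluorescent capillary electrophoresis of amplified reporter cDNA gave the signal, collected 24 h after dosing HepG2 cells that held transfected cis-element reporter constructs.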
# [18] = ATG_PPRE_CIS: Attagene CIS-FACTORIAL HepG2 Assay for human Peroxisome Proliferator-activated Response Element (PPRE) (AID 2282958); conditions: HepG2 PPRE cis-element reporter, Attagene transcription factor profiling; actives raise or lower the signal
# In short: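 HepG2, transient MRTU transfection (cis promoter elements, endogenous TFs). 24 h dosing. RNA → oligo(dT) RT → PCR → 6-FAM primer extension → HpaI digest → CE. Bidirectional fit vs DMSO.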
# [19] = ATG_RORE_CIS: Attagene CIS-FACTORIAL HepG2 Assay for human RAR-related Orphan Receptor Element (RORE) (AID 2282959); conditions: HepG2 Attagene cis-factorial RORE reporter, mRNA; actives raise or lower the signal
# In short: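 Transient MRTU transfection of human HepG2 liver cells (FuGene 6); 24 h compound exposure; TriZol RNA, oligo(dT) RT, PCR, FAM labeling, HpaI cut, CE fragment analysis. DMSO = negative control/baseline.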
# Hepatocyte nuclear factor 6 (Homo sapiens), sequence (Q9UBC0 whole entry, looked up): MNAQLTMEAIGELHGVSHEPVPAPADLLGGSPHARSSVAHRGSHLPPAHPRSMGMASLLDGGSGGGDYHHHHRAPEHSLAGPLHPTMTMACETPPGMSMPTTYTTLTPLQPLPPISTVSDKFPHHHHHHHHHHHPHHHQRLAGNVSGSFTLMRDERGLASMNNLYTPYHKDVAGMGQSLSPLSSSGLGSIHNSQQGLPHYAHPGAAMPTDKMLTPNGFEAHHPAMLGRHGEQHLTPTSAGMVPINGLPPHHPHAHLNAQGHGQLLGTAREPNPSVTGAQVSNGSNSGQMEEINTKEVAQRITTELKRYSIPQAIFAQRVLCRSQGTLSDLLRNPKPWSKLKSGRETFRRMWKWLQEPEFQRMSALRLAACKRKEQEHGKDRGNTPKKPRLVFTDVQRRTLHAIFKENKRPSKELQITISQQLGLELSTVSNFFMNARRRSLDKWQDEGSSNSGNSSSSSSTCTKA
# Heat shock factor protein 1 (Homo sapiens), sequence (Q00613 whole entry, looked up, the tested form may be a part): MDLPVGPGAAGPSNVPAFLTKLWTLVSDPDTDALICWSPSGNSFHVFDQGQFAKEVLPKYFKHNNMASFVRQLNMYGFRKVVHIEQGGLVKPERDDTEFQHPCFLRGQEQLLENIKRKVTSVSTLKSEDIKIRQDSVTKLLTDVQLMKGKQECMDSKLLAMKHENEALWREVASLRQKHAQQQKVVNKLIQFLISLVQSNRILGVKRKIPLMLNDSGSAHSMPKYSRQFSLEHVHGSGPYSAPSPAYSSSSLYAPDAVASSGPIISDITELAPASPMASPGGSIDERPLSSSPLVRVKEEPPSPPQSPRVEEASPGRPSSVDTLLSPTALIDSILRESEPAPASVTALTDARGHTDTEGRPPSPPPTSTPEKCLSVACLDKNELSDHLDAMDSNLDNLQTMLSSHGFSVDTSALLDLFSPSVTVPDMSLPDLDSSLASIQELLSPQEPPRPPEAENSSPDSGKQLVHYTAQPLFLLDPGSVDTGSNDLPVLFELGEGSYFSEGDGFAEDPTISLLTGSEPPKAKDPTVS
# Hepatocyte nuclear factor 3-beta (Homo sapiens), sequence (Q9Y261 whole entry, looked up): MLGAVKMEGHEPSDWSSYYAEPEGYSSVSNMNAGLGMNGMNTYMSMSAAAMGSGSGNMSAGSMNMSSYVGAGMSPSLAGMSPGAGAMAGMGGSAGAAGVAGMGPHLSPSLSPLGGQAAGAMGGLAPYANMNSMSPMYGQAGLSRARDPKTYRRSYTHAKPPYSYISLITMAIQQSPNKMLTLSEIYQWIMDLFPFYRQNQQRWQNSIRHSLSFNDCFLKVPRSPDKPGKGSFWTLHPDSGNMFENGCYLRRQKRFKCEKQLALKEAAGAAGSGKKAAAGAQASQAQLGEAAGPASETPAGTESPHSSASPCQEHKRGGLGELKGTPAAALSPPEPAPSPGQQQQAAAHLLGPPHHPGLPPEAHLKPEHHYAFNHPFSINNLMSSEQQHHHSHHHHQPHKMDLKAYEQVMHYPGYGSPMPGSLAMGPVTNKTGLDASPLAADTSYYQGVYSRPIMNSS
# Paired box protein Pax-6 (Homo sapiens), sequence (P26367 whole entry, looked up): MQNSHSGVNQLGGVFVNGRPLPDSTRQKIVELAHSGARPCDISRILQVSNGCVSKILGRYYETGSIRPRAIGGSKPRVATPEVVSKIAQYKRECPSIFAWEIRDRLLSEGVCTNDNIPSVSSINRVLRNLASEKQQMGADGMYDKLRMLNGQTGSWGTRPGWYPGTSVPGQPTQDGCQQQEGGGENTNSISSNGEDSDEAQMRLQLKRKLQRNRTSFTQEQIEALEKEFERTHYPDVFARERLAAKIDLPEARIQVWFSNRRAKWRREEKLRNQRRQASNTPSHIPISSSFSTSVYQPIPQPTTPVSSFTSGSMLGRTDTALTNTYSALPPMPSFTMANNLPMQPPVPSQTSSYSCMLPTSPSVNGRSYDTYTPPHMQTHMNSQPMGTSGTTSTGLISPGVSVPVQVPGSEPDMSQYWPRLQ
# Hypoxia-inducible factor 1-alpha (Homo sapiens), sequence (Q16665 whole entry, looked up, the tested form may be a part): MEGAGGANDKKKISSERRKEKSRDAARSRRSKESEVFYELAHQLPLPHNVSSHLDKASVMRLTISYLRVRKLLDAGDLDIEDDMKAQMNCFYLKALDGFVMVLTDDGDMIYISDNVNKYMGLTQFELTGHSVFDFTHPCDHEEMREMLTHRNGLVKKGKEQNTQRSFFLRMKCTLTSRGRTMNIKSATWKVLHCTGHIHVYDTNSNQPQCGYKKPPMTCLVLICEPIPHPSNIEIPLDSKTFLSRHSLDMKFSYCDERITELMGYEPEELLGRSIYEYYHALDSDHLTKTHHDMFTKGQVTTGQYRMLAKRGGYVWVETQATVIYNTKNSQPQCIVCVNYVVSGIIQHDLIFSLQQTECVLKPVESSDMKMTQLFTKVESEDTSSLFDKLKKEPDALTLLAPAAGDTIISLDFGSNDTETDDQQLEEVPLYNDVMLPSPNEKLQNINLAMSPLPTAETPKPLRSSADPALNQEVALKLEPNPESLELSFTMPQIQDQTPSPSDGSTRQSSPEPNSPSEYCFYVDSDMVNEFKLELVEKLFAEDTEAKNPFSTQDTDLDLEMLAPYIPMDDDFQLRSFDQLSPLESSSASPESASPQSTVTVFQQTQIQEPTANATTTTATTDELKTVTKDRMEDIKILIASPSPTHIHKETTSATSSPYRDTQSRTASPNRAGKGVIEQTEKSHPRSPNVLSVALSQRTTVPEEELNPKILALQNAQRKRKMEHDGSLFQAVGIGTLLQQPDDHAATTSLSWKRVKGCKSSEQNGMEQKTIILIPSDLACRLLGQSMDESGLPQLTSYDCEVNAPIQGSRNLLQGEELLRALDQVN
# Bile acid receptor (Homo sapiens), sequence (Q96RI1 whole entry, looked up): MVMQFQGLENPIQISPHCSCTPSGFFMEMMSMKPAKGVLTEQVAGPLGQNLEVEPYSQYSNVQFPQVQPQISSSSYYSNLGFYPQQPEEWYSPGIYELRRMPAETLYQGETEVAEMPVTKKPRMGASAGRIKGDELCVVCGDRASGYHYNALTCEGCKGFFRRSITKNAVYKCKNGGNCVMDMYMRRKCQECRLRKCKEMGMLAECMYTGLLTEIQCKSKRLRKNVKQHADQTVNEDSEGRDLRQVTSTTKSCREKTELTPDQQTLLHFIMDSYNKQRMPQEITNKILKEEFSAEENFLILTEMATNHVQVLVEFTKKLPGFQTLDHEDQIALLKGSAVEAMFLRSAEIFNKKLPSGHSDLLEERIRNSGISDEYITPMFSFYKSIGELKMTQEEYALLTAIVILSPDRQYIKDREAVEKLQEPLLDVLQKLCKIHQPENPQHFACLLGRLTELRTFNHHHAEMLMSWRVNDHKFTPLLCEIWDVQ
smiles,measurement,setting,value
CC(C)[N+](=O)[O-],outcome,[1],inactive
same,outcome,[2],inactive
same,outcome,[3],inactive
same,outcome,[4],inactive
same,outcome,[5],inactive
same,outcome,[6],inactive
same,outcome,[7],inactive
same,outcome,[8],inactive
same,outcome,[9],inactive
same,outcome,[10],inactive
same,outcome,[11],inactive
same,outcome,[12],inactive
same,outcome,[13],inactive
same,outcome,[14],inactive
same,outcome,[15],inactive
same,outcome,[16],inactive
same,outcome,[17],inactive
same,outcome,[18],inactive
same,outcome,[19],inactive
CC(C=O)Cc1ccc2c(c1)OCO2 (stereo unspecified),outcome,[1],inactive
same,outcome,[2],inactive
same,outcome,[3],inactive
same,outcome,[4],inactive
same,outcome,[5],inactive
same,outcome,[6],inactive
same,outcome,[7],inactive
same,outcome,[8],inactive
same,outcome,[9],inactive
same,outcome,[11],inactive
same,outcome,[12],inactive
same,outcome,[13],inactive
same,outcome,[14],inactive
same,outcome,[15],inactive
same,outcome,[16],inactive
same,outcome,[19],inactive
CNC(=O)N(C)c1nc2ccccc2s1,outcome,[1],inactive
same,AC50,[2],26.8 µM (active)
same,outcome,[3],inactive
same,outcome,[4],inactive
same,outcome,[5],inactive
same,outcome,[6],inactive
same,outcome,[7],inactive
same,outcome,[8],inactive
same,outcome,[9],inactive
same,outcome,[10],inactive
same,outcome,[11],inactive
same,outcome,[12],inactive
same,outcome,[13],inactive
same,outcome,[14],inactive
same,outcome,[15],inactive
same,outcome,[16],inactive
same,outcome,[19],inactive
CN(N=O)C(N)=O,outcome,[1],inactive
same,outcome,[2],inactive
same,outcome,[3],inactive
same,outcome,[4],inactive
same,outcome,[5],inactive
same,outcome,[6],inactive
same,outcome,[7],inactive
same,outcome,[8],inactive
same,outcome,[9],inactive
same,outcome,[10],inactive
same,outcome,[11],inactive
same,outcome,[12],inactive
same,outcome,[13],inactive
same,outcome,[14],inactive
same,outcome,[15],inactive
same,outcome,[16],inactive
same,outcome,[17],inactive
same,outcome,[19],inactive
c1ccc2c(c1)Oc1ccccc1O2,outcome,[1],inactive
same,outcome,[2],inactive
same,outcome,[3],inactive
same,outcome,[4],inactive
same,outcome,[5],inactive
same,outcome,[6],inactive
same,outcome,[7],inactive
same,outcome,[8],inactive
same,outcome,[9],inactive
same,outcome,[10],inactive
same,outcome,[11],inactive
same,outcome,[12],inactive
same,outcome,[13],inactive
same,outcome,[14],inactive
same,outcome,[15],inactive
same,outcome,[16],inactive
same,AC50,[17],75.9 µM (active)
same,outcome,[19],inactive
CC1(C)[C@H](C(=O)O[C@H](C#N)c2cccc(Oc3ccccc3)c2)[C@@H]1/C=C(\Cl)C(F)(F)F,outcome,[1],inactive
same,outcome,[2],inactive
same,outcome,[3],inactive
same,outcome,[4],inactive
same,outcome,[5],inactive
same,outcome,[6],inactive
same,outcome,[7],inactive
same,outcome,[8],inactive
same,outcome,[9],inactive
same,outcome,[10],inactive
same,outcome,[11],inactive
same,outcome,[12],inactive
same,outcome,[13],inactive
same,outcome,[14],inactive
same,AC50,[15],1.16 µM (active)
same,outcome,[15],inactive
same,outcome,[16],inactive
same,AC50,[17],384 nM (active) and 683 nM (active)
same,outcome,[18],inactive
same,outcome,[19],inactive
CCOP(=S)(OCC)OP(=S)(OCC)OCC,outcome,[1],inactive
same,outcome,[2],inactive
same,outcome,[3],inactive
same,outcome,[4],inactive
same,outcome,[5],inactive
same,outcome,[6],inactive
same,outcome,[7],inactive
same,outcome,[8],inactive
same,outcome,[9],inactive
same,outcome,[10],inactive
same,AC50,[11],49.2 µM (active)
same,outcome,[12],inactive
same,outcome,[13],inactive
same,outcome,[14],inactive
same,outcome,[15],inactive
same,outcome,[16],inactive
same,outcome,[18],inactive
same,outcome,[19],inactive
